Results with a measured potency or affinity are listed apart. Values without a mark were called inactive.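 How the source made its calls: active means every repeat run showing a signal drop whose fitted half-maximal concentration is at most twice the top tested concentration; inconclusive means repeat runs disagree, or flat partial drop, or poor fit; inactive means the rest.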
Experiment: HEK293T cytotoxicity, dose response, cytotoxicity control for miR-122 modulator project, cell-based, activator set, cherry-pick (AID 720690);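 further: 0% = neutral control wells and -100% = MG132 cytotoxic control wells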
Details: HEK293T viability, CellTiter-Glo luminescence, 48 h; series mostly up to 26 µM; activity change, negative = cytotoxicity: at the top concentration

Structure (SMILES)	activity change, negative = cytotoxicity
CN1C(=O)c2cc(NC(=O)c3ccno3)ccc2OC[C@H]2O[C@@H](CC(=O)NCC3CC3)CC[C@@H]21	-4.86%
CN1C(=O)c2cc(NC(=O)c3cccs3)ccc2OC[C@@H]2O[C@@H](CC(=O)NCCN3CCCCC3)CC[C@@H]21	-7.8% [at 23.5 µM]
COc1cccc(C(=O)Nc2ccc3c(c2)C(=O)N(C)[C@H]2CC[C@H](CC(=O)NCc4ccc(F)cc4)O[C@@H]2CO3)c1	5.32%
CC(=O)Nc1ccc(-c2cc(-c3ccc(NC(C)=O)cc3)nc(-c3ccc(NC(C)=O)cc3)n2)cc1	23.2%
CC(=O)N(C)C[C@H]1Oc2cc(/C=C/c3ccccc3)ccc2S(=O)(=O)N([C@@H](C)CO)C[C@H]1C	-1.21%
COCCN(C[C@@H]1[C@@H](c2ccccc2)[C@H](CO)N1C(=O)C1CC1)C(C)=O	-9.14%
Cc1ccc(S(=O)(=O)Nc2ccc3c(c2)C(=O)N(C)[C@@H]2CC[C@H](CC(=O)NCCc4ccncc4)O[C@@H]2CO3)cc1	-5.75%
CC(C)c1ccc(CNC(=O)CSCC(=O)Nc2ccc3ccccc3c2)cc1	-9.7%
Cc1ccc(C(=O)n2nc(-c3ccccc3)nc2NCc2ccco2)cc1	12.1%
C/C=C/c1ccc([C@@H]2[C@@H](CO)N[C@@H]2CN(C(=O)C2CCCC2)C(C)C)cc1	-0.101%
COc1cc(-c2nnc3sc(C4CCCCC4)nn23)cc(OC)c1OC	-26%
Cc1ccc(-n2ncc(C(=O)Nc3cc(Cl)ccc3C)c2C2CCNCC2)cc1C	-5.6%
COCC(=O)Nc1ccc2c(c1)C(=O)N(C)[C@@H]1CC[C@H](CC(=O)NC3CCCC3)O[C@H]1CO2	-3.23%
CCOc1ccc2nc(NS(=O)(=O)c3cccs3)sc2c1	4.68%
Cc1nnc(NC(=O)CSc2nc(C(C)C)nc3sc(C)c(C)c23)s1	-7.61%
O=C(N[C@H]1CC[C@H](CCn2cc(C3(O)CCCC3)nn2)O[C@H]1CO)c1ccccc1F	-20.6%
COCC(=O)Nc1ccc2c(c1)C(=O)N(C)[C@@H]1CC[C@@H](CC(=O)NCCCN(C)C)O[C@@H]1CO2	-23.2%
CNC(=O)C[C@H]1CC[C@@H]2[C@H](COc3ccc(NS(=O)(=O)c4ccc(F)cc4)cc3C(=O)N2C)O1	3.09%
CCCCNC(=O)Nc1nnc(-c2ccc(OCC)cc2)o1	7.89%
CN1C(=O)c2cc(NC(=O)Nc3ccccc3F)ccc2OC[C@@H]2O[C@H](CC(=O)O)CC[C@@H]21	-1.17% [at 23.5 µM]

Structure (SMILES)	activity change, negative = cytotoxicity
CCC(=O)N1[C@H](CN(C)C(C)=O)[C@H](c2ccc(-c3cccnc3)cc2)[C@@H]1CO	-3.45%
O=C(COc1ccccc1F)N1CCc2ccccc2C1	0.158%
Cc1ccc(S(=O)(=O)Nc2ccc3c(c2)C(=O)N(C)[C@@H]2CC[C@@H](CC(=O)NCCc4ccncc4)O[C@@H]2CO3)cc1	-7.64%
CNC(=O)C[C@H]1CC[C@H]2[C@@H](COc3ccc(NC(=O)C(C)C)cc3C(=O)N2C)O1	-14.9%
COCC(=O)N1[C@@H](CO)[C@@H]2c3ccccc3N(C(=O)c3cccnc3)C[C@@H]21	-15.7%
C/C=C/c1ccc([C@@H]2[C@@H](CO)N(C(C)=O)[C@@H]2CN(CC)C(=O)CN(C)C)cc1	-3.94%
NS(=O)(=O)c1ccc(Nc2nc(-c3cccnc3)cs2)cc1	-0.393%
CN1C(=O)c2cc(NS(C)(=O)=O)ccc2OC[C@@H]2O[C@H](CC(=O)O)CC[C@H]21	-4.45% [at 23.5 µM]
O=C(Nc1ccc(CN2CCOCC2)cc1)c1ccc(-c2ccc(Cl)cc2Cl)o1	-16.3%
O=C(NC[C@H]1[C@H](c2ccccc2)[C@@H](CO)N1Cc1ccccn1)C1CC1	2.11% [at 23.5 µM]
CC(C)C(=O)Nc1ccc2c(c1)C(=O)N(C)[C@@H]1CC[C@H](CC(=O)N[C@H](C)c3ccccc3)O[C@@H]1CO2	0.742%
COCCN(C[C@H]1[C@@H](c2ccccc2)[C@H](CO)N1C(=O)C1CCC1)C(C)=O	7.16%
CC(=O)Nc1ccc2c(c1)C(=O)N(C)[C@H]1CC[C@@H](CC(=O)NCc3ccc4c(c3)OCO4)O[C@@H]1CO2	-3.39% [at 23.5 µM]
CCC(=O)N1[C@H](CO)[C@H](c2ccccc2)[C@@H]1CN(CC)C(=O)c1ccccc1	-4.96% [at 23.5 µM]
CN(C)CCCNC(=O)C[C@@H]1CC[C@@H]2[C@@H](COc3ccc(NC(=O)NC4CCCC4)cc3C(=O)N2C)O1	11.1% [at 23.5 µM]
CCC(=O)NC[C@@H]1[C@@H](c2ccc(C3=CCCC3)cc2)[C@@H](CO)N1C(C)=O	4.93%
CC(=O)Nc1ccc2c(c1)C(=O)N(C)[C@@H]1CC[C@H](CC(=O)NC3CCCCC3)O[C@H]1CO2	0.802% [at 23.5 µM]
Cc1nn(C)cc1NC(=O)C[C@H]1CC[C@@H]2[C@H](COc3ccc(NC(=O)Nc4cccc(Cl)c4)cc3C(=O)N2C)O1	3.12%
NC(=O)c1csc(-c2ccncc2)n1	8.98%
Cc1noc(C)c1NC(=O)N(C)C[C@@H]1Oc2cc(C#CCC3CCCC3)ccc2S(=O)(=O)N([C@@H](C)CO)C[C@@H]1C	-48.3%

— PubChem BioAssay AID720690 (Broad Institute, 2013)
